The record followed here is PubChem BioAssay (Tox21).

Molecules are shown by their SMILES. Inconclusive results are not listed. Calls of active or inactive are those of the source. Unless noted, calls come from the whole dose curve; as a rule, active = well fitted curve in the direction sought with a large enough effect in the repeat runs; inconclusive = weak or mixed curves; inactive = no such curve, though single readings can be large; an effect the other way counts as inactive or inconclusive.

The nature of assay [1]: qHTS assay to identify small molecule antagonists of the vitamin D receptor (VDR) signaling pathway - cell viability counter screen (AID 743225). Note: nearly all actives have a fitted effect of over 50% in size. The essentials:
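Luminescent cell viability (CellTiter-Glo) in VDR-bla HEK 293T cells after 16 h compound exposure at 37C in the presence of 3 nM final 1-alpha,25-dihydroxy vitamin D3.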
(In general: qHTS replaces the single test concentration by a dilution series.)

Assay [2] is described as follows: qHTS assay to identify small molecule agonists of the NFkB signaling pathway (AID 1159509; active = well fitted curve in the direction sought with a large enough effect in the signal ratio in the repeat runs, not every such curve was filed as active; the % refers to the signal ratio; note: series mostly up to about 61 µM). Put shortly: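 After overnight attachment, reporter cells received test compounds, DMSO or positive controls and were incubated 5 hr at 37 C. FRET substrate was then added for 1.5 hr at room temperature before dual-emission fluorescence reading.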
Assay [3] in a line: qHTS assay to identify small molecule agonists of the NFkB signaling pathway - cell viability counter screen (AID 1159515; calls by dose curve; note: series mostly up to about 61 µM; nearly all actives have a fitted effect of over 55% in size). Put shortly:
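Luminescence from CellTiter-Glo (30 min, room temperature) gives viability, measured in the same wells as the beta-lactamase reporter read. Cells were NFkB-bla ME-180, 2,000 per well, treated 5 hr with compounds.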

The nature of assay [4]: qHTS assay to identify small molecule agonists of the endoplasmic reticulum stress response signaling pathway (AID 1159516; active = well fitted activation curve with a large enough effect in the signal ratio in the repeat runs, not every such curve was filed as active; the % refers to the signal ratio). Put shortly: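 Read-out is beta-lactamase cleavage of a FRET substrate (405 nm excitation; 460 and 530 nm emissions) in ESRE-bla HeLa cells after a 5 hr compound exposure at 37 C. Substrate incubation ran 2 hr at room temperature.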
Assay [5] in a line: qHTS assay to identify small molecule agonists of the endoplasmic reticulum stress response signaling pathway - cell viability counter screen (AID 1159517; calls by dose curve;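 note: HeLa cells carrying an ER stress response element beta-lactamase reporter; series mostly up to about 61 µM; nearly all actives have a fitted effect of over 50% in size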). The essentials:
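Luminescence readout: CellTiter-Glo, 30 min RT, same wells as the ESRE-bla reporter read. HeLa ESRE-bla, 1,500 cells/well, o/n 37 C; cpd 5 hr 37 C/5% CO2.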

In assay [6] the target is Nuclear receptor ROR-gamma (Homo sapiens) (UniProt P51449). Kind of assay: qHTS assay to identify small molecule antagonists of the retinoid-related orphan receptor gamma (ROR-gamma) signaling pathway (AID 1159521; note: nearly all actives have a fitted effect of over 50% in size; note: potency is the fitted concentration of half-maximal effect). The essentials:
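CHO cells expressing RORγ under a TET-on promoter, luciferase under RORE control. Dox 1 uM final, 16 h; compounds added 2 h prior. Luminescence decrease measured.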

A short description of assay [7]: qHTS assay to identify small molecule agonists of the RXR signaling pathway - cell viability counter screen (AID 1159529).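 Note: HEK 293T cells carrying an RXR-alpha UAS beta-lactamase reporter; series mostly up to about 77 µM; nearly all actives have a fitted effect of over 50% in size.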 The essentials:
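Same-well viability check after the LiveBLAzer FRET read: CellTiter-Glo added, luminescence measured after 30 min at room temperature. Reporter HEK 293T cells had been treated with compounds for 16 hr following a 5 hr preincubation.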

A short description of assay [8]: qHTS assay to identify small molecule antagonists of the retinoid acid receptor (RAR) signaling pathway - cell viability counter screen (AID 1159551). Note: nearly all actives have a fitted effect of over 35% in size. Put shortly: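 Luminescent ATP quantitation (CellTiter-Glo) gave cell viability in C3RL4 cells exposed to test chemicals for 6 h at 37 C alongside 1 uM final retinol.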
A short description of assay [9]: qHTS assay to identify small molecule agonists of the retinoic acid receptor (RAR) signaling pathway (AID 1159553). Note: potency is the fitted concentration of half-maximal effect. Put shortly:
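Luminescence from a RARE-driven luciferase reporter in C3RL4 cells served as the read-out, measured after 30 min with detection reagent at room temperature. Compounds in DMSO were applied for 6 hr at 37 C following overnight seeding.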

Assay [10] is described as follows: qHTS assay to identify small molecule agonists of the vitamin D receptor (VDR) signaling pathway - cell viability counter screen (AID 743224). The essentials:
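Luminescence from CellTiter-Glo, read after 30 min at room temperature, reports viability of VDR-bla cells treated with compounds for 16 h at 37C in the wells used for the beta-lactamase FRET read.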

Assay [11] can be described thus: qHTS assay to identify small molecule antagonists of the retinoid-related orphan receptor gamma (ROR-gamma) signaling pathway - cell viability counter screen (AID 1159520). Note: nearly all actives have a fitted effect of over 50% in size. Note: potency is the fitted concentration of half-maximal effect. The essentials:
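Tet-on ROR gamma CHO cells (1,000/well) were plated 4 hr, given compounds in DMSO for 2 hr at 37 C, then induced with 1 uM final doxycycline for 16 hr. Viability was read as ATP by CellTiter-Glo luminescence after 30 min.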

A short description of assay [12]: qHTS assay to identify small molecule agonists of the AP-1 signaling pathway - cell viability counter screen (AID 1159525; calls by dose curve; note: nearly all actives have a fitted effect of over 55% in size). Put shortly:
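ME-180 AP-1-bla, 2500 cells/well, Opti-MEM + 0.5% dialyzed FBS; overnight 37 °C; cpd 15-pt titration, 5 h 37 °C; CellTiter-Glo 30 min RT; luminescence read; normalised to TOAB and DMSO controls.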

Assay [13] is described as follows: qHTS assay to identify small molecule agonists of the AP-1 signaling pathway (AID 1159526; calls by dose curve).
Assay [14] can be described thus: qHTS assay to identify small molecule antagonists of the retinoic acid receptor (RAR) signaling pathway (AID 1159552; note: nearly all actives have a fitted effect of over 50% in size). The essentials: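 Readout: luciferase luminescence, 30 min post-reagent at RT. Setup: C3RL4 RARE reporter cells, compounds plus retinol 1 uM final, 6 hr incubation at 37 C and 5% CO2.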
The target in assay [15] is Retinoic acid receptor RXR-alpha (Homo sapiens) (UniProt P19793). Kind of assay: qHTS assay to identify small molecule agonists of the RXR signaling pathway (AID 1159527; calls by dose curve; note: nearly all actives have a fitted effect of over 35% in size). The essentials: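 Beta-lactamase reporter assay, agonist format. Engineered HEK 293T line, charcoal-stripped FBS at 2%, overnight (16 hr) exposure, fluorescence at 460 and 530 nm after 405 nm excitation.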
Chain of Retinoic acid receptor RXR-alpha (Homo sapiens) (P19793 whole entry, looked up): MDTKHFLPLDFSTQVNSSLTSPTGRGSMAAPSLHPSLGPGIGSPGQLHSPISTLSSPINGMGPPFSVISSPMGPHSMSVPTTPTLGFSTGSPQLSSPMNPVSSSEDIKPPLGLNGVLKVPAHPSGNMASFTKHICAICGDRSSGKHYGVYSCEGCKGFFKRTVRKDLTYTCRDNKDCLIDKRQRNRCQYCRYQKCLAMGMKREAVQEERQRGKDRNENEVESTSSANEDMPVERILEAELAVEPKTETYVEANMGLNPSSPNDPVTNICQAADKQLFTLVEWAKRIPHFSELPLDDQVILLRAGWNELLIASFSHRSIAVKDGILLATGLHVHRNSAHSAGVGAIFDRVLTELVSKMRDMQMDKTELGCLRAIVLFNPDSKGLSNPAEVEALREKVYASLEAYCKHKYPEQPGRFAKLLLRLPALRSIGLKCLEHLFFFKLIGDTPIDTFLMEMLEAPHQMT

For `CCCN(CCCl)c1c([N+](=O)[O-])cc(C(F)(F)F)cc1[N+](=O)[O-]`, the Potency result in assay [1], in assay [3], in assay [5], in [6], in assay [7] and in assay [8] was “inactive” each time. Also, the Potency entry in assay [9] is “inactive”. Also, the outcome in [2] and in assay [4] was inactive.
As for `CCCCc1c(C)nc(NCC)nc1OS(=O)(=O)N(C)C`, the Potency result in assay [10], in assay [1], in assay [3], in assay [5], in [11] and in [12] was “inactive” in each case. The Potency entry in assay [7], in [8], in assay [14] and in [9] was “inactive” throughout. Besides, the result in assay [2], in assay [4] and in [13] was inactive.
As to `Cn1sc(Cl)cc1=O`, the Potency entry in assay [10], in assay [1], in [3], in assay [5], in [12] and in [15] was “inactive” in each case. The Potency result in assay [7], in [8] and in assay [9] was “inactive” in each case. Moreover, the compound was classed as inactive in assay [2] and in assay [4]. Moreover, in assay [11], the Potency was 61.1 µM (active).
With `CCOP(=O)(OCC)O/C(=C/Cl)c1ccc(Cl)cc1Cl`, the call in assay [2] and in assay [4] was inactive. Also, the Potency entry in assay [3], in assay [5], in [12], in assay [7], in [8] and in assay [9] was “inactive” each time. The Potency in assay [6] is 68.6 µM (active).
Regarding `CCCC(Cn1cncn1)c1ccc(Cl)cc1Cl` (stereo not drawn), the Potency result in assay [10], in assay [1], in assay [3], in assay [5], in assay [12] and in [8] was “inactive” each time. The Potency result in [9] is “inactive”. The compound was called inactive in assay [2] and in assay [4].
As to `COC(=O)C(C)N(C(=O)Cc1ccccc1)c1c(C)cccc1C` (stereo not drawn), the Potency entry in assay [10], in [1], in assay [3], in [5], in [11] and in assay [12] was “inactive” throughout. Besides, the Potency entry in assay [8] is “inactive”. For the same compound, the compound was classed as inactive in assay [2], in assay [4] and in [13].
As for `Cc1ccc(N)cc1C`, the Potency result in assay [10], in assay [1], in assay [3], in [11], in assay [6] and in [12] was “inactive” each time. Moreover, the Potency entry in [15], in [7], in assay [8] and in assay [14] was “inactive” throughout. In addition, the outcome in assay [2], in [4] and in assay [13] was inactive. In addition, the Potency in assay [9] was 69.1 µM (active).
Turning to `ClCc1cccc(Cl)c1`, the Potency entry in assay [10], in [1], in assay [3], in assay [5], in assay [11] and in [15] was “inactive” in each case. The Potency result in [7], in assay [8], in assay [14] and in [9] was “inactive” throughout. The outcome in assay [2], in assay [4] and in assay [13] was inactive.
In the case of `Cc1c(F)c(F)c(COC(=O)C2C(/C=C(\Cl)C(F)(F)F)C2(C)C)c(F)c1F` (stereo not drawn), the Potency result in assay [10], in assay [1], in assay [3], in assay [5], in assay [11] and in assay [12] was “inactive” in each case. In addition, the Potency entry in assay [7], in assay [8] and in assay [9] was “inactive” throughout. Moreover, the compound was called inactive in assay [2], in [4] and in assay [13].
Turning to `CCCCNP(N)(N)=S`, the Potency entry in assay [10], in [1], in assay [3], in assay [5], in assay [12] and in assay [15] was “inactive” throughout. For the same compound, the Potency result in assay [7] and in assay [8] was “inactive” each time. For the same compound, the compound was called inactive in assay [2] and in assay [4].
As to `O=C(CBr)OCc1ccccc1`, the Potency result in assay [10], in assay [3], in [5], in [11], in assay [12] and in assay [15] was “inactive” in each case. The Potency entry in [7], in assay [8], in assay [14] and in assay [9] was “inactive” in each case. In addition, the compound was called inactive in assay [2] and in [4].
